NALP1 yeast inh: inhibitors of NALP1 inflammasome in yeast | S. cerevisiae NALP1/ASC/caspase-1 growth, X-gal OD620, 72 h | inhibition, % at 10 µM | actives 0.61% (n = 280,000) | AID 2071; in the data active means inhibition mostly above about 24%, no sharp cut-off; inactive means mostly below about 32%
dFosB activator: mouse delta FosB homodimer activation. activation, % at 25 µM. P13346. purified delta FosB, TAMRA-CDK5 oligo fluorescence polarization; percent of positive-control signal above neutral wells. actives 0.99% (n = 340,000). AID 493131;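 active means mean activation above about 17%, with every replicate also reaching it, limit read from the data, passing the limit was not always enough; inconclusive means only one of the two conditions met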
Target sequence (P13346 whole entry, looked up): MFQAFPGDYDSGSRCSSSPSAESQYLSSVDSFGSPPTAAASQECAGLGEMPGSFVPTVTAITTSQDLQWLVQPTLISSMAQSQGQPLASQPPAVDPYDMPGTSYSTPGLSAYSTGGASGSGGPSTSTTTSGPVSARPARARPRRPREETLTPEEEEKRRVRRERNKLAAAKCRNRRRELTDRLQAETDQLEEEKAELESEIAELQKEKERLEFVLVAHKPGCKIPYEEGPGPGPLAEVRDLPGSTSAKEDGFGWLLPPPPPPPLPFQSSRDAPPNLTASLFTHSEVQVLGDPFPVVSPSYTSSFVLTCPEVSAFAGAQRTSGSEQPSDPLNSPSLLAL
UBC13 inh: blocks human UBC13 polyubiquitin chain formation; inhibition, % at 20 µM; actives 0.47% (n = 330,000); AID 485273; P61088; TR-FRET; in the data active means inhibition above about 45%, passing the limit was not always enough; inconclusive means no clear call, values can overlap the other calls
NR3A LBD binder: modulates the human NR3A ligand-binding domain | NR3A LBD differential scanning fluorimetry, Tm shift; 0% = protein alone, 100% = glycine-bound protein | Tm shift relative to glycine control, % at 25 µM | actives 2.5% (n = 340,000) | AID 1259313;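 active means melting temperature shift of at least 10% of the positive control shift, at one fixed dose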
CR mimetic SO: caloric restriction mimetics inhibiting age-related superoxide in yeast; S. cerevisiae aged cells, superoxide DHE fluorescence; active compounds read low; superoxide response (% of plate mean), % at 10 µM; actives 0.18% (n = 330,000);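 active means superoxide response under a set limit, about three screen SD below normal, cut at about 65% in these data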;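 further: yeast aged for seven days with compound at 30 °C before DHE staining; 100% = average MFI of all compound-treated wells on the plate with controls excluded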
The depositor's hits bear a star. The list is not random: actives were taken first. Their share in the collection is about 4.3%.

`O=C(/C=C/c1ccccc1)Nc1cccc(C(=O)NCCc2ccccc2)c1` gave dFosB activator -15 and NR3A LBD binder 17*.
Cc1cc(C)c(C(=O)COC(=O)CCNS(=O)(=O)c2c(Cl)cccc2Cl)cc1C was read as NALP1 yeast inh 26, dFosB activator -4, UBC13 inh 0, NR3A LBD binder 3 and CR mimetic SO 94.
`COc1ccc(C(=O)NCCc2c[nH]c3ccccc23)cc1` gave NALP1 yeast inh 0, dFosB activator -2, UBC13 inh 10, NR3A LBD binder 10* and CR mimetic SO 107.
For Clc1cccc(OCCN2CCN(CCOc3cccc(Cl)c3)CC2)c1 the results were NALP1 yeast inh 64*, dFosB activator -5, UBC13 inh 8, NR3A LBD binder -24 and CR mimetic SO 83.
COc1ccccc1NC(=S)NCCSc1ccc(Cl)cc1 was read as NALP1 yeast inh 17, dFosB activator -7, UBC13 inh 8, NR3A LBD binder -2 and CR mimetic SO 96.
Screening COc1ccc(CCNC(=S)NCCc2c[nH]c3ccccc23)cc1 returned NALP1 yeast inh -6, dFosB activator -2, UBC13 inh 6, NR3A LBD binder 31* and CR mimetic SO 102.
`O=C(Nc1ccc(-c2nc3ccccc3o2)cc1)c1ccc(N2CCOCC2)c([N+](=O)[O-])c1` gave NALP1 yeast inh 0, dFosB activator -2, UBC13 inh -29, NR3A LBD binder 14* and CR mimetic SO 102.
`Cc1ccc(Cn2c(=S)[nH]c3ccc(N4CCOCC4)cc3c2=O)o1` gave NALP1 yeast inh 10, dFosB activator -6, UBC13 inh 2, NR3A LBD binder -4 and CR mimetic SO 110.
Screening COc1ccc(C)c2sc(N(CCCN(C)C)C(=O)c3ccc(S(=O)(=O)N4CCc5ccccc5C4)cc3)nc12 returned dFosB activator 70*, NR3A LBD binder -14 and CR mimetic SO 82.
`Cc1ccccc1NCC(=O)N/N=C/c1c[nH]c2ccccc12` gave NALP1 yeast inh 9, dFosB activator -9, UBC13 inh 11, NR3A LBD binder 24* and CR mimetic SO 85.
`Cc1ccc(S(=O)(=O)N2CCCCC2C(=O)Nc2ccc(N(C)C)cc2)cc1` (stereo unspecified) gave dFosB activator -16, UBC13 inh 4, NR3A LBD binder -3 and CR mimetic SO 67.
For Cc1ccc(SC(C)C(=O)N2CCCC2)cc1 (stereo unspecified) the results were NALP1 yeast inh 38, dFosB activator 2, UBC13 inh 5, NR3A LBD binder 12* and CR mimetic SO 104.
`COc1ccc(-c2csc(Nc3ccc(C)cn3)n2)cc1` gave NALP1 yeast inh -1, dFosB activator -6, UBC13 inh -2, NR3A LBD binder 16* and CR mimetic SO 98.
Cc1ccc(NC(=S)N(CCN(C)C)Cc2cc3cccc(C)c3[nH]c2=O)cc1 was read as NALP1 yeast inh 29, dFosB activator 0, UBC13 inh -11, NR3A LBD binder -8 and CR mimetic SO 89.
`COc1ccc(C)cc1NC(=O)CSc1nnnn1Cc1ccccc1` gave NALP1 yeast inh 30, dFosB activator -9, UBC13 inh 14, NR3A LBD binder 15* and CR mimetic SO 112.
`CCCOc1ccccc1NC(=O)/C=C/C(N)=O` gave NALP1 yeast inh 59*, dFosB activator 6, UBC13 inh -6, NR3A LBD binder 1 and CR mimetic SO 83.
For COc1ccccc1NC(=O)C(CC(C)C)NC(=O)C1CCCCC1 (stereo unspecified) the results were NALP1 yeast inh 41*, dFosB activator -4, UBC13 inh 23, NR3A LBD binder -1 and CR mimetic SO 104.
Screening COc1cc(/C=C/C(=O)OCC(=O)NCc2ccco2)ccc1OC(F)F returned NALP1 yeast inh 17, dFosB activator -10, UBC13 inh -2, NR3A LBD binder 14* and CR mimetic SO 101.
For CC1CCN(CCCNC(=O)Cn2ncc3c([nH]c4ccccc43)c2=O)CC1 the results were NALP1 yeast inh 31, dFosB activator -15, UBC13 inh -6, NR3A LBD binder -1 and CR mimetic SO 74.
For O=C(CCO)c1ccc(O)cc1 the results were NALP1 yeast inh -12, dFosB activator -10, UBC13 inh 4, NR3A LBD binder -1 and CR mimetic SO 91.
Screening O=C(CN1CCN(S(=O)(=O)c2ccc(Cl)c(Cl)c2)CC1)N1CCCC1 returned dFosB activator -3, UBC13 inh 7, NR3A LBD binder -1 and CR mimetic SO 82.
